Among the data in PubChem BioAssay AID623911 (Vanderbilt High Throughput Screening Facility, 2012) are manual score values, retold here.

The whole screen tested about 2,100 compounds, of which about 770 (37%) were called active.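 The calls were made as follows: active = by-eye trace score of 1 for enhancers or -1 for inhibitors, so actives lie on both sides (some results past the limit were not filed as active); inactive = score 0, or 3 fluorescent, or 4 baseline rise.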 Some of the results follow.

In this test the target is G protein-activated inward rectifier potassium channel 2 (Homo sapiens) + G protein-activated inward rectifier potassium channel 1 (Homo sapiens) (UniProt P48051+P48549). In words: GIRK1/2 thallium flux modulators, retest, confirmation, cell-based, HEK293 rmGlu8/hGIRK1/2, FluoZin-2 (AID 623911). The following applies: HEK293 rmGlu8/hGIRK1/2, thallium flux FluoZin-2; actives lie on both sides; glutamate co-added at its EC20 level.
G protein-activated inward rectifier potassium channel 2 (Homo sapiens) + G protein-activated inward rectifier potassium channel 1 (Homo sapiens), sequence (P48051 whole entry, looked up): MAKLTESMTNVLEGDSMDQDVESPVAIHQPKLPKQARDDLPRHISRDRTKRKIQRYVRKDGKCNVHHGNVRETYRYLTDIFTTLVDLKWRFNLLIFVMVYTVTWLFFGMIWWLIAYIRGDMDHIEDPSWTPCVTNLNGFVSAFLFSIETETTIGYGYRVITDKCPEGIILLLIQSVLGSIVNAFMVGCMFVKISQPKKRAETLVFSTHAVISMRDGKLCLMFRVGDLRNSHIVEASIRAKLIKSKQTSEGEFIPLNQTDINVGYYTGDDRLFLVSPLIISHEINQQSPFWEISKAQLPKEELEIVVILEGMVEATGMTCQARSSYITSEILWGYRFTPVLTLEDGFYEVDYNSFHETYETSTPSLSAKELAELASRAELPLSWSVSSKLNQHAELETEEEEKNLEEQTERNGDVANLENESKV
G protein-activated inward rectifier potassium channel 2 (Homo sapiens) + G protein-activated inward rectifier potassium channel 1 (Homo sapiens), sequence (P48549 whole entry, looked up): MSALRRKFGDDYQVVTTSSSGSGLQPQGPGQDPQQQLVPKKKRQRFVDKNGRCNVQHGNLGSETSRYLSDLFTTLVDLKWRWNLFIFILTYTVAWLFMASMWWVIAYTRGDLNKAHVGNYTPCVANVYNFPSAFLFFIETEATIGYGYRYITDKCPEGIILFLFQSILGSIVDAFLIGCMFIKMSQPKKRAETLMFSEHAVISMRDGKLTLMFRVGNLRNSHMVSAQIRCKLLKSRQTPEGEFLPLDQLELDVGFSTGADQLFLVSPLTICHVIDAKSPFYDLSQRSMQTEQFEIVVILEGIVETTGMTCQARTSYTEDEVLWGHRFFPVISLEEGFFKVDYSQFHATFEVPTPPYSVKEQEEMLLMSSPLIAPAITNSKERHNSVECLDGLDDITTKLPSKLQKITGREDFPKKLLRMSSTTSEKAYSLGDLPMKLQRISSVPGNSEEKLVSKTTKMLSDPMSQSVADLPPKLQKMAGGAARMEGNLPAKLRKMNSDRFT
In the case of `CCOC(=O)N1CCN(C(=O)CN(Cc2ccccc2)S(=O)(=O)c2ccc(OC)c(C)c2)CC1`, the manual score is -1 (active).
In the case of `CCOC(=O)c1cccc(NC(=O)CSc2nnc(C3CCCCC3)n2C)c1`, the manual score is 0 (inactive).
Take `Cc1ccc(C2CC2c2n[nH]c(=S)n2-c2ccc(C)cc2)cc1` (centres undefined): the manual score was 0 (inactive).
For the molecule `O=C(c1cccc(F)c1)N1CCN(Cc2ccco2)CC1`, the manual score was 0 (inactive).
As for `CN(C)CCCOc1ccc(C(C)(C)c2ccccc2)cc1`, the manual score is 0 (inactive).
Regarding `Cc1ccc(C2CC2c2n[nH]c(=S)n2-c2ccc(Cl)cc2)cc1` (centres undefined), the manual score was 0 (inactive).
The figure for `CCCOc1nc2c(c(=O)n(C)c(=O)n2C)n1Cc1cccc2ccccc12` is -0.5 (inactive).
For the molecule `COc1ccc2c(-c3ccccc3)cc(SCC(=O)N(C)C3CCS(=O)(=O)C3)nc2c1` (centres undefined), the manual score was 0 (inactive).
Regarding `Cc1[nH]n(-c2cccc3ccccc23)c(=O)c1/C=N/c1sc2c(c1C#N)CCC2`, the manual score is 1 (active).
Take `O=C(NC(=S)N1CCN(Cc2ccc3c(c2)OCO3)CC1)c1ccc(Cl)cc1`: the manual score was 1 (active).
On to `O=C(Nc1nnc(SCc2ccc(F)cc2)s1)C1CC(=O)N(c2ccc3c(c2)OCCO3)C1` (centres undefined), for which the manual score is 0 (inactive).
Regarding `Cc1cc(C)n(-c2nnc(C)n2/N=C/c2ccccc2OCc2ccccc2Cl)n1`, the manual score is -1 (active).
Turning to `Cc1csc(SCC(=O)Nc2nc3ccccc3s2)n1`, the manual score was 0 (inactive).
In the case of `CCCCN(CCCC)c1ccc(C(=O)c2ccccc2C(=O)O)c(O)c1`, the manual score is 0 (inactive).
With `COc1ccc(CCNC(=O)CSc2nnc(-c3ccc(F)cc3)c3ccccc23)cc1OC`, the manual score was -1 (active).
The figure for `COC(=O)c1c(NS(=O)(=O)c2cccs2)sc2c1CCCC2` is 1 (active); for `CCOC(=O)c1c(C)[nH]c(=S)c(C#N)c1-c1ccc(Cl)cc1` it is 0 (inactive); for `CCCC1=C(C(=O)OCC)C(c2ccc(F)cc2)n2ncnc2N1` (centres undefined) it is 0 (inactive).
For `O=C(Nc1ccccc1C(=O)O)c1ccc(NC(=O)c2ccc(Br)o2)cc1`, the manual score is -0.5 (inactive).
In the case of `COc1ccc(OC)c(C2C(C(=O)c3cc4ccccc4o3)=C(O)C(=O)N2c2cc(C)on2)c1` (centres undefined), the manual score was 0 (inactive).
As for `O=C(/C=C/c1ccccc1)c1cc(Br)ccc(=O)c1O`, the manual score is 1 (active).
Regarding `CN1CC=C2C(C#N)=C(N)C(C#N)(C#N)[C@H](c3cccc(Cl)c3)C2C1` (some centres undefined), the manual score was 3 (inactive).
Take `Fc1ccc(-c2nnc3ccc(N4CCc5ccccc5C4)nn23)cc1`: the manual score is 0 (inactive).
On to `Cn1c(=O)c2c(nc3sccn32)n(C)c1=O`, for which the manual score is 0 (inactive).
For `CC12CC3CC(C)(C1)CC(C(=O)NC(=S)N1CCOCC1)(C3)C2`, the manual score was 0.5 (inactive).
With `FC(F)(F)c1cccc(NC(=S)NCc2ccccc2)c1`, the manual score is 1 (active).
Consider `O=C(COc1ccc2ccccc2c1CN1CCOCC1)N1CCc2ccccc21`, for which the manual score is -1 (active).
As to `N#CC1(Cc2ccc([N+](=O)[O-])cc2)c2ccccc2C=CN1C(=O)c1ccccc1` (centres undefined), the manual score is 0 (inactive).
`COc1cccc(NC(=O)C(Sc2nc3ccccc3c(=O)n2CC(C)C)c2ccccc2)c1` (centres undefined): the manual score was 0 (inactive).
`COc1ccc(C(=O)Nc2ccc(Oc3ncnc4sc(-c5ccccc5)cc34)cc2)cc1OC`: the manual score was 0 (inactive).
As to `O=C(c1ccccc1)N1CCCc2ccccc21`, the manual score is 0 (inactive).
The figure for `COc1ccc(CCC(=O)NCc2cnn(C)c2)cc1` is 0 (inactive); for `CC(C)CCNC(=O)C(C)N(C(=O)Cn1nnc(-c2ccc(F)cc2)n1)C1CCCC1` (centres undefined) it is 0.5 (inactive); for `CCOC(=O)c1c(C)c(C(=O)N2CCc3ccccc3C2)c(C)n1CC` it is -1 (active).
Regarding `S=c1nc(C2CC2)[nH]c2ccccc12`, the manual score was 1 (active).
`NC(=O)CSc1ncnc2c1cnn2Cc1ccccc1`: the manual score is 0 (inactive).
The figure for `CCOC(=O)CN1NC2(CCC(C(C)(C)C)CC2)NC1=S` (centres undefined) is 0 (inactive).
With `CCCn1c(NCc2ccc(N(C)C)cc2)nc2ccccc21`, the manual score was -1 (active).
`COC(=O)c1cccc(NC(=S)Nc2cccc(Cl)c2Cl)c1`: the manual score was 0 (inactive).
For `O=C(Oc1c(Cl)cc(Cl)c2cccnc12)c1cccc([N+](=O)[O-])c1`, the manual score was 1 (active).
Consider `CCOC(=O)C1=C(C)NC(=O)NC1c1ccc(Br)o1` (centres undefined), for which the manual score is 0 (inactive).
The figure for `CCOC(=O)c1c(NS(=O)(=O)Cc2ccccc2)sc2c1CCCC2` is 1 (active).
Consider `COc1ccc(C)cc1NC(=O)NCCC1=CCCCC1`, for which the manual score is 1 (active).
With `Cc1ccc(C)c(NC(=S)c2nc3ccccc3s2)c1`, the manual score is 0 (inactive).
Turning to `CN(C)c1nc2ccccc2c(N)c1-c1ccccc1`, the manual score is -1 (active).
For the molecule `Cc1ccc(C)c(C(=O)c2c(C)nc3sccn23)c1`, the manual score was -1 (active).
`CC(C)NC(=O)/C(=C/c1ccco1)c1ccccc1`: the manual score is 0 (inactive).
Regarding `O=C(N/C(=N\O)c1ccccc1)Nc1ccc(Cl)cc1`, the manual score was 0 (inactive).
Take `COc1cccc(N2CCN(c3c4c(nc5ncnn35)CCC4)CC2)c1`: the manual score is 0 (inactive).
Turning to `S=C(Nc1ccccc1Oc1ccccc1)Nc1cccc(Cl)c1Cl`, the manual score is 1 (active).
Regarding `Cc1ccc(/C=C/C(=O)c2ccccc(=O)c2O)cc1C`, the manual score was 1 (active).
In the case of `Cc1ccc2c(CC(=O)NC3CCCc4ccccc43)coc2c1` (centres undefined) it was 0 (inactive); in that of `O=C(NC(=S)Nc1ccccn1)c1cc(-c2ccccc2)nc2ccccc12`, 0.5 (inactive).
For `O=C(N/N=C/c1ccccn1)c1ccc(Br)cc1`, the manual score was 1 (active).
Take `FC(F)(F)Oc1ccc(NC(=S)NCc2ccccc2)cc1`: the manual score was 0 (inactive).
In the case of `C=COCCNC(=O)Nc1ccc(Cl)c(Cl)c1` it was 0.5 (inactive); in that of `CN(C)CCCOc1nc2c(c(=O)n(C)c(=O)n2C)n1C`, 0 (inactive); in that of `O=C(NN=C(Cc1ccccc1)Cc1ccccc1)c1ccc(F)cc1`, 1 (active).
In the case of `O=C(CC(=O)c1cc(Cl)ccc1O)c1ccccc1` it was 0 (inactive); in that of `Cc1ccc(Cn2c(SCC(=O)N3CC(=O)Nc4ccccc43)nc3ccccc3c2=O)cc1`, 0 (inactive); in that of `CCc1ccc2c(c1)c(N=NC1=NC(=O)CS1)c(O)n2C`, 1 (active).
Regarding `CCOC(=O)c1ccccc1NC(=O)CSc1nnc(Cc2cccn2C)n1-c1ccc(F)cc1`, the manual score is -1 (active).
`CCCCn1c(SCc2nc(N)nc(Nc3ccccc3C)n2)nc2ccccc2c1=O`: the manual score was 0 (inactive).
In the case of `CC(C)(C)C1CCc2c(C(=O)N/N=C/c3cccs3)csc2C1` (centres undefined) it was 0 (inactive); in that of `CC12CCC(C(=O)N(CSC(=S)N/N=C\c3ccccc3)C1=O)C2(C)C` (centres undefined), 1 (active).
`CC(C)OC(=O)c1c(NS(=O)(=O)c2ccccc2)sc2c1CCCC2`: the manual score is 1 (active).
In the case of `CCOc1cc(C)nc(N2CCN(C3CCCCC3)CC2)n1` it was -1 (active); in that of `CCC1c2ccc(C)n2CCN1C(=O)Nc1ccccc1C(=O)OC` (centres undefined), 0 (inactive).
`CNC(=O)c1ccc2nc(NC(C)=O)sc2c1`: the manual score was -0.5 (inactive).
`CC1CCN(c2ccccc2NC(=S)NC(=O)c2ccco2)CC1`: the manual score was 0 (inactive).
As for `C=CCOc1cccc(C2/C(=C(/O)c3ccc(C)cc3)C(=O)C(=O)N2CCN2CCOCC2)c1` (centres undefined), the manual score is 0 (inactive).
Turning to `CCCCOC(=O)c1ccc(NC(=S)NC(=O)c2c(Cl)cnn2C)cc1`, the manual score is 0 (inactive).
For `Cc1c(C#N)c2ncn(CC#N)c(=O)c2n1-c1ccccc1`, the manual score was 0 (inactive).
For `COc1ccc(N2CCCn3c2nc2c3c(=O)n(Cc3ccccc3F)c(=O)n2C)c(OC)c1`, the manual score was -1 (active).
On to `S=c1[nH]c2cc(Cl)ccc2s1`, for which the manual score was 1 (active).
Regarding `CC1(C)Cc2nc(NCCN3CCOCC3)c(C#N)cc2CO1`, the manual score was 0 (inactive).
Take `O=C(N1CCCCC1)N1CCN(C(=O)N(c2ccccc2)c2ccccc2)CC1`: the manual score is 0 (inactive).
As to `CCN(Cc1ccccc1)C(c1ccccn1)c1nnnn1C1CCCCC1` (centres undefined), the manual score is -1 (active).
With `CCN(CC)c1ccc2cc(-c3nnc(-c4ccccc4)o3)c(=O)oc2c1`, the manual score was 3 (inactive).
Regarding `CCC(NC(=O)c1ccccc1O)c1ccccc1` (centres undefined), the manual score is 0 (inactive).
The figure for `CCOC(=O)CSc1cccc2cccnc12` is 0 (inactive).
On to `Cn1ncc2cc(NC(=S)NC(=O)c3ccccc3)ccc21`, for which the manual score was 0 (inactive).
In the case of `Cc1ccccc1NC(=O)C(=O)NC(C)CCc1ccccc1` (centres undefined), the manual score is 0 (inactive).
With `CC(C)CNC(=S)NNC(=O)c1csc2c1CCC(C)C2` (centres undefined), the manual score is 0 (inactive).
In the case of `COC(=O)c1sc(NC(=S)NC(=O)c2cccc(C)c2)nc1C` it was 0 (inactive); in that of `CCCn1nnnc1NC(=O)c1ccc2ccccc2c1`, 1 (active); in that of `COc1ccccc1C(=O)NNC(=S)NC(=O)c1ccco1`, 1 (active).
For `COc1ccc(C(=O)NC(=S)NCCO)cc1Br`, the manual score is 1 (active).
As for `O=C(NC(=S)NCCC1=CCCCC1)c1cncc(Br)c1`, the manual score was 0 (inactive).
The figure for `Cc1cccc(NC(=S)NNC(=O)c2csc(C(C)C)c2)c1` is 1 (active); for `CC1CCCCN1Cc1nc2c(c(=O)n(C)c(=O)n2C)n1CCc1ccccc1` (centres undefined) it is -1 (active); for `CCN(CC)C(=O)COc1ccc2oc(C)c(C(=O)OC)c2c1` it is 0 (inactive).
As to `Cc1nc2ccccn2c1-c1csc(NCc2ccco2)n1`, the manual score was -1 (active).
The figure for `O=c1sc(N2CCN(c3ccccc3F)CC2)nc2ccsc12` is 0 (inactive); for `S=c1[nH]nc(CSCc2ccc(Cl)cc2Cl)n1-c1ccccc1` it is 0 (inactive); for `Cc1ccc(CNC(=O)Cc2csc(Nc3nc(=S)[nH]c4ccccc34)n2)cc1` it is 0.5 (inactive).
On to `O=C(Nc1nnc(-c2cccs2)o1)c1cccc(C(F)(F)F)c1`, for which the manual score is 1 (active).
With `CC1CCN(C(=S)NC(=O)c2ccccc2)CC1`, the manual score is 1 (active).
In the case of `Cc1cccc(NC(=S)NC(=O)CCc2ccccc2)c1`, the manual score is 0 (inactive).
Take `CS(=O)(=O)Nc1ccc(C2=NN(C(=O)C3CCCCC3)C(c3cccs3)C2)cc1` (centres undefined): the manual score is -0.5 (inactive).
For the molecule `N/C(=N\OC(=O)Cc1ccccc1)c1ccc(Br)cc1`, the manual score was 0 (inactive).
As for `CCCC1COC(Cn2cncn2)(c2ccc(C)cc2)O1` (centres undefined), the manual score was 0 (inactive).
The figure for `Cc1c(C2Nc3ccccc3NC3=C2C(=O)CC(C)(C)C3)cnn1C` (centres undefined) is 0 (inactive); for `Cc1cccc(C(=O)N2CCC(Cc3ccccc3)CC2)c1[N+](=O)[O-]` it is -1 (active); for `C=C(C)CNC(=S)Nc1cccc2cnccc12` it is 0 (inactive).
Consider `CCNC(=S)N/N=C1\C(=O)c2cccc3cccc1c23`, for which the manual score was 1 (active).
In the case of `NC(=O)SCC(=O)Nc1ccc(Cl)cc1` it was 1 (active).
With `Cc1nc(N2CCN(C(=O)COc3ccccc3)CC2)c2c(C)c(C)sc2n1`, the manual score is -0.5 (inactive).
`CC(C)(C)c1nnc(N/N=C/c2ccccc2)n(N)c1=O`: the manual score was 0 (inactive).
